Test [1] can be described thus: Cell Viability - SK-N-SH (AID 435; calls by dose curve; also: potency is read from the fitted curve at half-maximal effect). The settings on record: SK-N-SH neuroblastoma cell viability qHTS. The procedure, abridged: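 Luminescent ATP signal served as the viability read-out after 40 hours of compound treatment of human neuroblastoma SK-N-SH cells. Concentration-response data, scaled between DMSO and 100 uM tamoxifen, gave AC50 values by standard Hill modeling.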
For orientation: Quantitative high-throughput screening tests each substance at several concentrations.

Test [2] can be described thus: Cell Viability - N2a (AID 540).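 Also: plate controls were DMSO alone for no effect and tamoxifen control for full effect; nearly all actives have a fitted effect of over 45% in size.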 Conditions: N2a mouse neuroblastoma cell viability; activity change, negative = cytotoxicity: at 92.2 µM (top of the series). A digest of the protocol:
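N2a mouse neuroblastoma, 1500 cells/well, 5 hr settle; compound 40 hr, 37 °C; CellTiter-Glo 20 min RT; luminescence; Hill-fit AC50.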

Test [3] in a line: Cell Viability - H-4-II-E (AID 543). Also: % is scaled to controls: 0 for no effect and ±100 for the full control effect; nearly all actives have a fitted effect of over 35% in size. The settings on record: H-4-II-E rat hepatoma viability; series mostly up to 92.2 µM. A digest of the protocol: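 qHTS, rat hepatoma H-4-II-E, 1500 cells/well; 40 hr compound exposure, 37 °C; CellTiter-Glo ATP luminescence after 20 min RT; AC50 by standard Hill fit.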
The nature of test [4]: Cell Viability - Renal Proximal Tubule (AID 545).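 Also: 0% = DMSO only and -100% = 100 µM tamoxifen; nearly all actives have a fitted effect of over 40% in size.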 The settings on record: renal proximal tubule cells viability, primary cells of rat origin; activity change, negative = cytotoxicity: at 91.7 µM (top of the series). The procedure, abridged:
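Luminescent ATP signal (CellTiter-Glo) served as the viability read-out after 40 hr compound exposure of freshly isolated rat proximal tubule cells at 37 °C. Concentration-dependent ATP loss was fitted with the Hill equation to give AC50.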

Test [5] is described as follows: Cell Viability - LYMP2-001 (AID 921).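 Also: cells exposed to compound for 24 h at 37 °C; 0% = DMSO only and full inhibition = tetraoctylammonium bromide control wells; nearly all actives have a fitted effect of over 70% in size.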 The settings on record: LYMP2-001 lymphoblastoid cell viability; series mostly up to 92.2 µM. A digest of the protocol:
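Steps: seed 2500 lymphoblastoid cells/well; 5 hr, 37 C; add compound; 24 hr, 37 C; CellTiter-Glo reagent, 30 min room temperature; read luminescence. Concentration-response modeled by Hill equation for AC50.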

The nature of test [6]: MultiTox-Fluor Cytotoxicity Assay - LYMP1-001 - Live Cells (AID 947).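 Also: 0% = DMSO only and full inhibition = tetraoctylammonium bromide control.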 The settings on record: LYMP1-001 lymphoblastoid cells, live-cell protease fluorescence viability; series mostly up to 92.2 µM.
Test [7] can be described thus: MultiTox-Fluor Cytotoxicity Assay - LYMP1-002 - Dead Cells (AID 960).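 Also: 0% = DMSO and 100% = tetraoctylammonium bromide; nearly all actives have a fitted effect of over 60% in size.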 Conditions: LYMP1-002 lymphoblastoid cells, dead-cell protease fluorescence; series mostly up to 46.1 µM. A digest of the protocol: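 Readout: fluorescence at 485/520 from cell-impermeant bis-AAF-R110 cleaved by proteases leaking from damaged cells. LYMP1-002 lymphoblastoid line, 16 hr compound treatment at 37 C, concentration-response in qHTS format; Hill-equation AC50 values.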

Test [8] is described as follows: Cell Viability - LYMP1-003 - Assay at 40 hr (AID 964). Also: % is scaled to controls: 0 for no effect and ±100 for the full control effect; nearly all actives have a fitted effect of over 60% in size. The settings on record: LYMP1-003 lymphoblastoid viability; series mostly up to 92.2 µM. The procedure, abridged:
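LYMP1-003 lymphoblastoid cells, 2500/well; 5 hr preincubation, 40 hr compound exposure, 37 C; CellTiter-Glo 30 min RT; luminescence; Hill-fit AC50. Positive control tetraoctylammonium bromide.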

Test [9] is described as follows: Cell Viability - LYMP2-004 (AID 966).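 Also: cells exposed to compound for 24 h; plate controls were DMSO only for no effect and tetraoctylammonium bromide control for full effect; nearly all actives have a fitted effect of over 65% in size.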 The settings on record: LYMP2-004 lymphoblastoid cell viability, qHTS; series mostly up to 92.2 µM. The procedure, abridged:
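Luminescent ATP read-out (CellTiter-Glo, 30 min RT) after 24 hr compound exposure at 37 C; 2500 lymphoblastoid cells/well, complete medium. Decrease in ATP = cytotoxicity; AC50 from standard Hill model.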

Test [10] can be described thus: Cell Viability - LYMP2-009 (AID 968).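 Also: cells exposed to compound for 24 h at 37 °C; 0% = DMSO alone and the full-kill end = tetraoctylammonium bromide at 92 µM; nearly all actives have a fitted effect of over 55% in size.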 The settings on record: LYMP2-009 lymphoblastoid cell viability; series mostly up to 92.2 µM.
A short description of test [11]: Cell Viability - LYMP2-015 (AID 971).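 Also: cells exposed to compound for 24 h; 0% = DMSO only and full effect = 92 µM tetraoctylammonium bromide; nearly all actives have a fitted effect of over 55% in size.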 Conditions: LYMP2-015 lymphoblastoid cell viability; series mostly up to 92.2 µM. A digest of the protocol:
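qHTS cytotoxicity: 2500 cells/well, 5 hr 37 C, compound 24 hr 37 C, CellTiter-Glo 30 min RT, luminescence. Loss of ATP = toxicity; AC50 via standard Hill fit.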

The nature of test [12]: Cell Viability - LYMP2-017 (AID 972).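 Also: cells exposed to compound for 24 hours at 37 °C; % is scaled to controls: 0 for no effect and ±100 for the full control effect; nearly all actives have a fitted effect of over 55% in size.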 Conditions: LYMP2-017 lymphoblastoid cell viability; series mostly up to 92.2 µM. The procedure, abridged: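 Luminescent ATP read-out (CellTiter-Glo, 30 min RT) reports viable cell number. Cells: human lymphoblastoid line, 2500 per well, 5 hr preincubation, 24 hr compound exposure at 37 C. AC50 is derived from qHTS concentration-response data using the standard Hill model.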

A short description of test [13]: Cell Viability - LYMP2-019 (AID 973).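 Also: cells exposed to compound for 24 h at 37 °C; 0% = DMSO alone and full effect = 92 µM tetraoctylammonium bromide; nearly all actives have a fitted effect of over 55% in size.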 The settings on record: LYMP2-019 lymphoblastoid cell line viability; series mostly up to 92.2 µM. A digest of the protocol:
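qHTS, 1536-well; 2500 cells/well; 5 hr pre-incubation, 24 hr compound exposure, 37 C; CellTiter-Glo added, 30 min RT; luminescence read; AC50 via standard Hill equation.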

Test [14] in a line: Cell Viability - LYMP2-010 (AID 981). Conditions: LYMP2-010 lymphoblastoid cell viability, qHTS; series mostly up to 92.2 µM. A digest of the protocol:
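qHTS cytotoxicity, 1536-well: 2500 cells/well, 5 hr settle, 24 hr compound at 37 C, CellTiter-Glo 30 min RT, luminescence read. Decrease in ATP = toxicity; AC50 via standard Hill equation. Positive control tetraoctylammonium bromide.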

Test [15] in a line: qHTS assay for small molecule agonists of retinoid X receptor alpha signaling (AID 588544; calls by dose curve). Conditions: HEK293T RXRa-UAS-bla, beta-lactamase reporter, 18 h; 530 nm emission.
For test [16], the target named is Retinoic acid receptor RXR-alpha (Homo sapiens) (UniProt P19793). The description is as above. Conditions: HEK293T RXRa-UAS-bla, beta-lactamase reporter, 18 h; series mostly up to 76.7 µM.
Test [17] deals with Thyroid hormone receptor beta (Homo sapiens) (UniProt P10828). Description: qHTS assay for small molecule antagonists of thyroid hormone receptor beta signaling (AID 588547; active = well fitted inhibition curve with a large enough effect in the signal ratio, with a control signal flat, not every such curve was filed as active; the % refers to the signal ratio;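 also: cells stimulated with 0.4 nM T3 agonist during compound exposure; % is scaled to controls: 0 for no effect and ±100 for the full control effect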). Conditions: TR-UAS-bla HEK293, beta-lactamase ratio, antagonist mode, 18 h. The procedure, abridged:
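TR-UAS-bla GripTite HEK293 cells in 2% charcoal/dextran FBS medium were preincubated 4 h at 37 C, given compound (0.59 nM to 92 uM) plus 0.4 nM T3 (final) for 18 h, then CCF4 for 2 h at RT; Hill fit gave IC50.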

Test [18] in a line: qHTS assay for small molecule agonists of the antioxidant response element (ARE) signaling pathway measured by Nrf2-dependant transcriptional activity (AID 720636; active = well fitted curve in the direction sought with a large enough effect in the repeat runs; an effect the other way counts as inactive or inconclusive; also: % of control where 0% means no effect). Conditions: ARE-luc HepG2, Nrf2 luciferase reporter, 16 h; series mostly up to 92.4 µM. The procedure, abridged: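 Nrf2-dependent transcription is measured in ARE-luc HepG2 cells: compound is applied for 16 hr at 37 C after a 6 hr attachment period, and luciferase activity is quantified by luminescence using ONE-Glo.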

The target of test [19] is Nuclear receptor subfamily 1 group I member 2 (Rattus norvegicus) (UniProt Q9R1A7). The experiment in a line: qHTS assay for small molecule activators of the rat pregnane X receptor (rPXR) signaling pathway (AID 651751; call rule not given here; also: 0% is about no effect). The settings on record: rPXR reporter cells, luciferase (One-Glo), 24 h.
The nature of test [20]: qHTS assay for small molecule disruptors of the mitochondrial membrane potential - 5 hr assay (AID 651755; calls by dose curve; also: nearly all actives have a fitted effect of over 40% in size; also: potency is read from the fitted curve at half-maximal effect). The settings on record: JC-1-type ratio dye; series mostly up to 92.2 µM. A digest of the protocol: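 Seed HepG2 overnight, add compound, incubate 5 hr at 37C and 5% CO2, stain 30 min with Mito-MPS, then measure monomer (490/535 nm) and aggregate (540/590 nm) fluorescence.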

Where “and” joins values, the source holds several entries; their conditions need not be identical. Equal entries are not always repeated. Records with an inconclusive call do not appear. Calls of active or inactive are those of the source. Unless noted, calls follow the shape of the dose curve; as a rule, active = well fitted curve in the direction sought with a large enough effect; inconclusive = small, poorly fitted or top-dose-only effect, or another doubt; inactive = no such curve, though single readings can be large; an effect the other way counts as inactive or inconclusive.

Sequence of Thyroid hormone receptor beta (Homo sapiens) (P10828 whole entry, looked up): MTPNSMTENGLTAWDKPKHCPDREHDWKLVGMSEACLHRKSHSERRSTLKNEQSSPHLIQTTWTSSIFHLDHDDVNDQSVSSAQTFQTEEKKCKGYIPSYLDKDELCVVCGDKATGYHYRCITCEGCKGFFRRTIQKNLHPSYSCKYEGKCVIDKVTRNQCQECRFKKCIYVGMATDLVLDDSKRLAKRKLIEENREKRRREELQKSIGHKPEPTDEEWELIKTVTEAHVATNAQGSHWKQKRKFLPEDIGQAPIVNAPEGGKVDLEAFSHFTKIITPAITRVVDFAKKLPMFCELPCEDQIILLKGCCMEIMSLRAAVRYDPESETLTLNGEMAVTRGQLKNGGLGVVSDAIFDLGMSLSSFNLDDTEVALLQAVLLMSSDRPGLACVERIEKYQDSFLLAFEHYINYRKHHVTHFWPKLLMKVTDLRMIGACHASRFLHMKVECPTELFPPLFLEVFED
Sequence of Nuclear receptor subfamily 1 group I member 2 (Rattus norvegicus) (Q9R1A7 whole entry, looked up): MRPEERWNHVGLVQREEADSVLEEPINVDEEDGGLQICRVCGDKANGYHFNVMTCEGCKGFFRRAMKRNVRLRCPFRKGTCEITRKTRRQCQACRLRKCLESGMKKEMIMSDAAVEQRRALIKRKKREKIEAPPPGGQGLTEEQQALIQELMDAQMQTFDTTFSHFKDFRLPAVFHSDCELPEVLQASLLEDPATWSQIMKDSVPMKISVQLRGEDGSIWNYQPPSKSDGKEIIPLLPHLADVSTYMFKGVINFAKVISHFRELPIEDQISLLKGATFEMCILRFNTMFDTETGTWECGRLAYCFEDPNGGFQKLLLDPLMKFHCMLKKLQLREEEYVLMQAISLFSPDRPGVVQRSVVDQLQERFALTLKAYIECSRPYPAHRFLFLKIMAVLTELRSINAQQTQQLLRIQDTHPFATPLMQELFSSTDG
Sequence of Retinoic acid receptor RXR-alpha (Homo sapiens) (P19793 whole entry, looked up): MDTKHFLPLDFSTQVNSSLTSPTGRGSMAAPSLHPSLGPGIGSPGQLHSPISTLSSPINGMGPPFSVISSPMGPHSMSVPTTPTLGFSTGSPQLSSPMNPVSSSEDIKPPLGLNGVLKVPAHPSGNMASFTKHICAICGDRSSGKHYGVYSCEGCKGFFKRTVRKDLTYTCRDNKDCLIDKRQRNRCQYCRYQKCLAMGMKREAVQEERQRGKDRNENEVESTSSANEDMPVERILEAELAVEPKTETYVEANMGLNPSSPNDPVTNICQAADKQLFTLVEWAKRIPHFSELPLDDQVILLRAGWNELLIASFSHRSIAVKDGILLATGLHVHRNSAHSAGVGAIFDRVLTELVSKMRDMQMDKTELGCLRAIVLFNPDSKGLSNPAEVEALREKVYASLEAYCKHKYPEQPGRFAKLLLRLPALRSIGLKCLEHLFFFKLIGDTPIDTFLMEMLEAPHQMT

Take `CC(C)COC(=O)COc1cc(Cl)c(Cl)cc1Cl`: in test [1], the Potency was > 92 µM (inactive). Moreover, the activity change, negative = cytotoxicity in [2] was 8.53% (inactive). In addition, the Potency entry in test [3], in test [4], in test [5], in test [6], in test [7] and in test [8] was “inactive” in each case. In addition, the Potency result in [9], in [10], in test [11], in test [12], in test [13] and in test [14] was “inactive” each time. Further, the Potency entry in test [16] and in test [18] was “inactive” each time. In addition, the max response is -5.32% in test [15] and -2.47% (inactive) in test [19]. For the same compound, the activity change % (negative = inhibition) in test [17] was 14.2% (inactive).

For `CCCC(=O)OC(=O)CCC`, the Potency in test [1] was > 92 µM (inactive). Also, in [2], the activity change, negative = cytotoxicity was -12.9% (inactive). Besides, the Potency entry in test [3], in [4], in test [5], in test [6], in test [7] and in test [8] was “inactive” each time. For the same compound, the Potency result in [9], in test [10], in [11], in test [12], in test [13] and in test [16] was “inactive” in each case. Moreover, the Potency result in test [20] and in test [18] was “inactive” throughout. Also, the max response in test [15] is 16.4% and -19.3%; in test [19] it was -1.94% (inactive) and 0.492% (inactive). Also, in test [17], the activity change % (negative = inhibition) is 18.6% (inactive) and 0.261% (inactive).

For `O=C(OCc1ccccc1)c1ccccc1O`, in test [1], the Potency is > 92 µM (inactive). Besides, the activity change, negative = cytotoxicity in test [2] was -11.2% (inactive). In addition, the Potency entry in test [3], in test [4], in test [5], in test [6], in test [8] and in [9] was “inactive” each time. For the same compound, the Potency result in test [10], in test [11], in test [12], in test [13], in [14] and in test [16] was “inactive” each time. The Potency entry in test [20] and in test [18] was “inactive” each time. In addition, the max response in test [15] was -8.01% and -0.712%; in test [19], -3.94% (inactive) and -2.55% (inactive). Moreover, in test [17], the activity change % (negative = inhibition) was -8.64% (inactive).

In the case of `O=[N+]([O-])c1cccc(I)c1`, the Potency in [1] was > 92 µM (inactive). For the same compound, the activity change, negative = cytotoxicity in [2] is -10.4% (inactive). The Potency entry in [3], in test [4], in test [5], in [6], in [7] and in [8] was “inactive” in each case. Moreover, the Potency entry in [9], in test [10], in [11], in test [12], in test [13] and in [14] was “inactive” throughout. Moreover, the Potency result in test [16], in test [20] and in [18] was “inactive” throughout. Also, the values for the max response in test [15] and in test [19] were -0.727% and -1.98% (inactive), respectively. Moreover, in test [17], the activity change % (negative = inhibition) was -8.55% (inactive).

`O=c1[nH]ncc2ccccc12`: in test [1], the Potency is > 92 µM (inactive). Further, the activity change, negative = cytotoxicity in test [2] is -2.98% (inactive). Further, the Potency result in test [3], in [4], in test [5], in [6], in [7] and in test [8] was “inactive” in each case. Moreover, the Potency entry in [9], in [10], in test [11], in [12], in test [13] and in test [14] was “inactive” in each case. In addition, the Potency result in test [16], in [20] and in [18] was “inactive” throughout. The max response in test [15] was 10.5%; in test [19] it was -3.03% (inactive). Also, the activity change % (negative = inhibition) in test [17] was -18.2% (inactive).

`COc1ccc([N+](=O)[O-])cc1N`: the Potency in test [1] was > 92 µM (inactive). Besides, the Potency entry in test [3], in [4], in test [5], in [6], in test [7] and in [8] was “inactive” each time. The Potency entry in test [10], in [11], in [12], in test [13], in [14] and in [16] was “inactive” in each case. The Potency entry in [20] and in test [18] was “inactive” throughout. The max response in [15] was -3.38% and -0.384%. Also, the activity change % (negative = inhibition) in [17] is -27.9% (inactive).

As to `COc1ccc(C(=O)Nc2ccccc2)cc1[N+](=O)[O-]`, the Potency in test [1] is > 92 µM (inactive); in test [20] it was 37.6 µM (active). Further, in test [2], the activity change, negative = cytotoxicity is -4% (inactive). The Potency entry in test [3], in [4], in test [5], in [6], in test [8] and in [9] was “inactive” throughout. The Potency entry in [10], in test [11], in test [13] and in [14] was “inactive” throughout. Further, the activity change % (negative = inhibition) in [17] is 2.48% (inactive).

These data come from PubChem BioAssay (NCATS).
